From PubChem
N370S GC: inhibitors or activators of N370S glucocerebrosidase for Gaucher disease; P04062; N370S GC spleen homogenate, 4MU-glucoside fluorescence; Potency, µM (highest dose often 59.4 µM), usual class: inhibitors; hit rate 0.092% among 330,000; AID 2101
aGlu spleen mod: lysosomal alpha-glucosidase (human) modulation | human spleen homogenate, 4-MU-alpha-glucoside fluorescence | Potency, µM (series often up to 79.9 µM), usual class: inhibitors | hit rate 0.006% among 240,000 | AID 2112
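Compounds were titrated against alpha-glucosidase in spleen homogenate at pH 5.0, with 1 mM 4-methylumbelliferyl substrate for 40 min at 37 C. Reactions were quenched with pH 10 NaOH/glycine and fluorescence measured.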
GAA glycogen mod: GAA glycogen-cleavage inhibition or activation; hit rate 0.38% among 300,000; Potency, µM (highest dose often 76.4 µM), actives largely listed as inhibitors; P10253; AID 2100; recombinant GAA, glycogen substrate, Amplex Red glucose oxidase fluorescence;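 further: the screen sought inhibitors and activators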
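Recombinant enzyme (4 nM final) with compounds titrated up to 77 uM and bovine liver glycogen (30 ug) in citrate pH 5.0, 0.01% Tween-20, 37 C 40 min. Released glucose detected by Amplex Red/glucose oxidase (Ex 573/Em 610); AC50 from Hill fits.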
GLA spleen mod: alpha-galactosidase A (human) modulation; AID 2107; human spleen homogenate, 4MU-alpha-Gal fluorescence, 40 min; Potency, µM (titrated, usually from 80 µM), actives largely listed as inhibitors; hit rate 0.008% among 240,000
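Human spleen homogenate (1 ug) as enzyme source, 4-methylumbelliferyl-alpha-D-galactopyranoside 1 mM final, citrate/phosphate pH 5.0 with 0.01% Tween-20. Compounds 40 min at 37C, NaOH/glycine stop; fluorescence Ex 365/Em 440, Hill-fit AC50.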
GAA inhib: alpha-glucosidase (human) inhibition; P10253; purified human GAA, 4-MU-alpha-glucoside fluorescence; Potency, µM (highest dose often 76.9 µM), actives largely listed as inhibitors; hit rate 0.005% among 200,000
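Fluorescence at Ex 365/Em 440 nm from 4-methylumbelliferone reported enzyme activity after 20 min at room temperature. Reactions used 4 nM enzyme and 400 uM substrate at pH 5.0; curves fitted with the Hill equation.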
GLA inh pH 4.5: blocks human alpha-galactosidase A at pH 4.5; purified enzyme, 4-MU-alpha-Gal fluorescence, pH 4.5; 230,000 tested, under 10 active; activity change, negative = inhibition, % at 105 µM; AID 1467; P06280
Target sequence (P06280 whole entry, looked up): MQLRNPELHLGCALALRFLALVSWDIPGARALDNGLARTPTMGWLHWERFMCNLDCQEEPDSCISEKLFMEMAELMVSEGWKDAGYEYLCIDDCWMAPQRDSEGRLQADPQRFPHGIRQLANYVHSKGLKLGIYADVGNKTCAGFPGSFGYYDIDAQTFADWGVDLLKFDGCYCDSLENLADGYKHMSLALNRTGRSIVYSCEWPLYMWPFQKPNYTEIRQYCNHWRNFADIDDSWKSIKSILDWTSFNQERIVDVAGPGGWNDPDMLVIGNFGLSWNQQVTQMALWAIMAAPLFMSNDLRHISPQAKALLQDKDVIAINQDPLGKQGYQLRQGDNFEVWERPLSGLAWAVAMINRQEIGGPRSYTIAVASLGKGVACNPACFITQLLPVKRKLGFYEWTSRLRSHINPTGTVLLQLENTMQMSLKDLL
Hits are given with their value; . = inactive; ? = inconclusive; / = no result given; [ ] = another dose, or the depositor's remark. This is a sample that favours compounds with a hit; in the whole collection about 0.43% have one here. The call rests on the fitted dose curve; in most records, active means well fitted curve in the direction sought with a large enough effect; inconclusive means small, poorly fitted or top-dose-only effect, or another doubt; inactive means no such curve, though single readings can be large; an effect the other way counts as inactive or inconclusive.

SMILES	N370S GC	aGlu spleen mod	GAA glycogen mod	GLA spleen mod	GAA inhib	GLA inh pH 4.5
CCOC(=O)CNc1c(-c2ccc(Cl)cc2)nc2cnccn12	.	.	39.8µM	.	?	.
CSCC[C@H](NC(=O)[C@@H]1CCCN1C(=O)[C@H](CCCN=C(N)N)NC(=O)[C@H](CC(C)C)NC(=O)[C@@H]1CCCN1C(=O)[C@@H](NC(=O)[C@@H](N)CCC(N)=O)C(C)C)C(=O)N[C@H](C(=O)N[C@@H](Cc1ccc(O)cc1)C(=O)N[C@@H](CCCCN)C(=O)O)[C@@H](C)O	.	.	/	.	/	/
COCCn1c(=O)c(-c2ccc(F)cc2)nc2cnc(OC)nc21	.	.	/	.	/	/
COc1cc(CNc2ccc(N3CCN(C(C)=O)CC3)cc2)ccc1OCc1ccc(F)cc1	.	.	25.1µM	.	.	.
CS(=O)(=O)Nc1cccc(-c2cncnc2NCc2cccnc2)c1	.	.	/	.	/	/
Cc1ccccc1-c1nc(NCc2cccs2)c2ccccc2n1	7.08µM	.	/	.	/	/
COc1ccc(CC(=O)NCc2nnc(SCC(=O)c3ccc(OC)cc3)n2C)cc1	.	.	.	.	.	.
COc1cccc(CNc2ccc3[nH]c(=O)[nH]c3c2)c1OCc1ccccc1F	.	/	28.2µM	/	/	/
CC(=O)c1ccc(N2CCN(C(=O)CCC(=O)c3cccs3)CC2)cc1	.	.	.	.	.	.
COC(=O)c1ccc(NC(=O)Cc2coc3cc(C)ccc23)cc1	/	/	.	/	/	/
CCOC(=O)c1sc(-c2ccc(Br)cc2)cc1N	.[12.8 µM]	.	.	.	.	.
O=C(CN1CCN(c2ccc(O)cc2)CC1)N1CCc2ccccc21	.	/	5µM	/	/	/
O=C(NCc1ccc(F)cc1)c1ccc(NC(=O)N2CC3CCCN3c3ccccc32)cc1 (centres undefined)	/	/	16µM	/	/	/
O=C(/C=C\c1ccc(O)c(O)c1)O[C@@H]1C[C@](O)(C(=O)O)C[C@@H](O)[C@@H]1O	.	.	/	.	/	.
O=C1Cc2cc(S(=O)(=O)N3CCCCC3)ccc2N1	.	/	?	/	/	/
CCOc1ccc(Nc2nc(-c3cccc(Cl)c3)c3c(n2)-c2ccccc2OC3)cc1	/	/	.	/	/	/
CC(=O)n1c2ccccc2c2nc(NC(C)C)sc21	.	.	.	.	.	.
Cc1cnc(C(=O)O)c[n+]1[O-]	.	.	/	.	/	/
O=C(O)CC1=C(O)C(=O)N(c2ccccc2)C1c1ccccc1 (centres undefined)	.	.	?	.	.	.
Cc1ccc2c(C(=O)CNc3nncs3)c(C)[nH]c2c1	.	.	28µM	.	.	.
Cc1ccc2sc(N(CCCN(C)C)C(=O)c3ccc(S(=O)(=O)N(C)C4CCCCC4)cc3)nc2c1C	20µM	/	/	/	/	/
Cc1c(NCc2cc(Cl)cc(Cl)c2O)c(=O)n(-c2ccccc2)n1C	.	.	10µM	.	.	.
CCc1nnc(N/N=C/c2c(C)[nH]c3ccccc23)n1N	.	.	7.94µM	.	.	.
COc1cccc(-c2nc(NCc3ccccc3)c3ccccc3n2)c1	.	.	/	.	/	/
COc1ccc(NC(=S)NNc2ccc(S(=O)(=O)Nc3ccccc3C(=O)O)cc2[N+](=O)[O-])cc1	.	.	25µM	.	/	.
SMILES	N370S GC	aGlu spleen mod	GAA glycogen mod	GLA spleen mod	GAA inhib	GLA inh pH 4.5
Oc1ccccc1N=Cc1c(O)ccc2ccccc12	.	.	?	.	.	.
CN(CCCC(=O)O)S(=O)(=O)c1ccc2c(c1)C(=O)c1cc(S(=O)(=O)N(C)CCCC(=O)O)ccc1-2	.	/	25.1µM	/	/	/
Cc1cc(C)nc(N/N=C/c2ccccc2)n1	.	.	.	.	.	/
Cc1ccc(-c2nc3ncccn3c2Nc2ccc3c(c2)OCCO3)cc1	.	.	?	.	.	.
COc1ccc2c(c1OC)C(=O)OC2CC(=O)c1ccc(O)c(O)c1 (centres undefined)	.	.	14µM	.	.	.
CCOC(=O)c1ccccc1N1C(=O)CSC1=S	.	.	28µM	.	.	.
Cc1ccc(NC(=O)CCS(=O)(=O)c2ccc3c(c2)NC(=O)C(C)S3)cc1Cl (centres undefined)	7.94µM	/	/	/	/	/
CC(=O)N(c1ccc(Cl)cc1)c1cn(C(C)=O)c2ccccc12	17.8µM	.	.	.	.	.
CC(C)c1ccc(NS(=O)(=O)c2ccc3[nH]cc(C(=O)N4CCCC4)c(=O)c3c2)cc1	/	/	.	/	/	/
O=C(COc1ccc2ccccc2c1)NNC(=O)Cc1ccccc1	.	.	.	.	.	.
Oc1ccc(N2CCN(C(=S)NCCc3ccccc3)CC2)cc1	.	.	25µM	.	.	.
N#Cc1ccc(-c2csc(NNC(=O)c3ccccc3)n2)cc1	.	.	28.2µM	.	.	.
Cc1cc(Nc2ccc(Cl)cc2)n(-c2ccccc2)n1	.	.	?	.	.	.
CCOC(=O)c1c(N)sc2c1CCC(C)C2 (centres undefined)	.[2.35 µM]	.	?	.	.	.
CC(=O)Nc1ccc(N2CCN(C(=O)c3cccs3)CC2)cc1	.	.	.	.	.	.
Cc1[nH]c2ccccc2c1/C=N/NC(=S)NC(C)C	?	.	7.94µM	.	.	.
Cc1[nH]c2ccccc2c1/C=N/Nc1ccccc1[N+](=O)[O-]	.	.	6.31µM	.	.	.
CSc1ncc(C(=O)NCc2ccc(F)cc2)c(-c2ccccc2)n1	/	/	.	/	/	/
Cc1c(NC(=O)Nc2ccc(Cl)cc2Cl)c(=O)n(-c2ccccc2)n1C	.	.	.	.	.	.
CC(=O)N1CCN(c2ccc(NCc3cccs3)cc2)CC1	?	.	39.8µM	.	.	.
C=CCc1cc(/C=C/c2nc(O)c([N+](=O)[O-])c(=O)[nH]2)cc(OC)c1O	.	.	11µM	.	?	.
CC(C)(C)NC(=O)C(c1ccncc1)N(Cc1cccs1)C(=O)c1csnn1 (centres undefined)	.	.	?	.	/	.
COc1cc(-c2nc3ncccn3c2Nc2ccc(C)cc2C)ccc1O	/	/	10µM	/	/	/
COCOc1ccc(Br)cc1C(=O)/C=C\c1ccc2c(c1)OCO2	.[12.8 µM]	.[17.4 µM]	/	.[17.5 µM]	/	/
O=C(CN1CCN(S(=O)(=O)c2ccc(Cl)cc2)CC1)c1ccc(O)c(O)c1	.	/	8.91µM	/	/	/
SMILES	N370S GC	aGlu spleen mod	GAA glycogen mod	GLA spleen mod	GAA inhib	GLA inh pH 4.5
Cc1ccc(S(=O)(=O)Nc2cc(C)c(O)c(S(=O)(=O)c3ccc(C)cc3)c2)cc1	.	.	11µM	.	.	.
CCS(=O)(=O)N1CCCc2cc(C(=O)Nc3cccc(C(C)=O)c3)ccc21	/	/	35.5µM	/	/	/
c1csc(CNc2nc(-c3cccs3)nc3ccccc23)c1	17.8µM	.	.	.	?	.
Cc1ccc(NC(=O)CSc2cn(CC(=O)N3CCCC3)c3ccccc23)cc1Cl	/	/	.	/	/	/
CCn1c2ccccc2c2cc(CN3CCN(Cc4cc(OC)ccc4O)CC3)ccc21	.	.	7.9µM	.	.	.
COc1ccc(O)c(/C=N/c2sc(C)c(C)c2C#N)c1	.	.	14µM	.	.	.
